Among the data in PubChem BioAssay (NCI) are growth values, retold here.

Test systems include T-47D breast; BT-549 breast; MDA-MB-435 melanoma; SW-620 colon; MCF7 breast; HCT-116 colon; HCC-2998 colon; KM12 colon.
Holding throughout (experiment): NCI-60 one-dose screen, 48 h (100 = growth as untreated, 0 = no growth, -100 = all killed)
Holding throughout (details): 10 µM unless noted

About 83,000 compounds went through this panel and 20% of them were active in at least one assay; those are over-represented in the sample as a whole.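 In brief: 96-well plates, 48 h treatment, single concentration, percent growth endpoint.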 Unmarked numbers belong to inactive results. Active and inactive are the calls of the source. How the source made its calls: active means growth percent below 10; inactive means the rest.

Consider `Nc1ccccc1NC(=O)c1ccc(CN2CCC/C(=C\c3cccc(Cl)c3)C2=O)cc1`, for which the growth with T-47D breast was 32.4%; in the assay on BT-549 breast, -9.32% (active); with MDA-MB-435 melanoma, 3.87% (active); with SW-620 colon it was 23.9%; with MCF7 breast, 8.72% (active); in the assay with HCT-116 colon, 6.06% (active). In addition, the values for the growth in the assay with HCC-2998 colon and in the assay with KM12 colon were 12.4% and 4.58% (active), respectively.
For `Cc1ccc(C2CC(c3cccc(Nc4ccncc4)c3)=NN2c2ccc(Cl)cc2)cc1` (stereo not given), the growth in the assay on T-47D breast was -47.9% (active); in the assay on BT-549 breast, 96.5%; in the assay with MDA-MB-435 melanoma, -84.7% (active); with SW-620 colon, -46.9% (active); with MCF7 breast it was -73.4% (active); with HCT-116 colon, -80.1% (active). For the same compound, the growth with HCC-2998 colon is -93.4% (active); with KM12 colon it was -89.3% (active).
For `COc1ccc(C(=O)c2cc3c(N)c(C(=O)Nc4cccc(Cl)c4)sc3nc2C)cc1`, the growth in the assay with T-47D breast was 43.8%; with BT-549 breast, 78.1%; in the assay on MDA-MB-435 melanoma, -35.2% (active); with SW-620 colon it was 35.4%; in the assay on MCF7 breast, 26.5%; in the assay on HCT-116 colon it was 14.9%. The growth in the assay with HCC-2998 colon was 18.3%; with KM12 colon, 22.1%.
As to `Cc1[nH]c(C(=O)Nc2ccccc2OCc2cccc(C(=O)NCCN)c2)c(Cl)c1Cl`, the growth was 46.5% with T-47D breast; 97.2% in the assay on BT-549 breast; 69.1% in the assay on MDA-MB-435 melanoma; 3.75% (active) in the assay on SW-620 colon; 14.7% with MCF7 breast; 7.52% (active) with HCT-116 colon. The growth with HCC-2998 colon was 84.4%; with KM12 colon, 64.1%.
For `Clc1ccc(C2CC(c3cccc(Nc4ccncc4)c3)=NN2c2ccc(Cl)cc2)cc1` (stereo not given), the growth with T-47D breast was 52.2%; with BT-549 breast, -80.2% (active); with MDA-MB-435 melanoma, -79% (active); in the assay on SW-620 colon, -67.6% (active); with MCF7 breast, -41.1% (active); with HCT-116 colon, -73.2% (active). In addition, the growth in the assay with HCC-2998 colon is -74% (active); in the assay on KM12 colon, -77.3% (active).
Turning to `CS(=O)(=O)c1ccc(-c2cc(-c3nnc(SCC(=O)Nc4ccc(C(=O)/C=C/c5ccc(Cl)cc5)cc4)n3-c3ccccc3)c3ccccc3n2)cc1`, the growth in the assay on T-47D breast was 87%; in the assay with BT-549 breast it was 108%; in the assay with MDA-MB-435 melanoma, 101%; in the assay with SW-620 colon, 96.9%; in the assay with MCF7 breast, 92.5%; in the assay with HCT-116 colon it was 92.7%. The figures for the growth in the assay with HCC-2998 colon and with KM12 colon were 106% and 96.8%, respectively.
Regarding `C1=C2CNCC3=Cc4ccc5ccccc5c4OC23Oc2c1ccc1ccccc21`, the growth is 66.7% in the assay on T-47D breast; 79.9% with BT-549 breast; -69.7% (active) in the assay with MDA-MB-435 melanoma; 8.75% (active) with SW-620 colon; 12% in the assay with MCF7 breast; 11.1% in the assay with HCT-116 colon. Further, the growth in the assay on HCC-2998 colon is 56.9%; in the assay with KM12 colon, 15.2%.
Turning to `C[C@@H]1CN(Cc2ccc(/C=C/c3n[nH]c4ccc5nc(-c6cn[nH]c6C(F)(F)F)c6c(c5c34)CCCC6)cc2)C[C@H](C)O1`, the growth is 49.8% in the assay with T-47D breast; 39.6% with BT-549 breast; 46.7% in the assay on MDA-MB-435 melanoma; -16.6% (active) in the assay with SW-620 colon; 12.4% in the assay with MCF7 breast; 4.51% (active) in the assay with HCT-116 colon. For the same compound, the growth in the assay with HCC-2998 colon is 27.6%; in the assay on KM12 colon, 19.8%.
As to `CCCCOc1ccc(/C=N/Nc2cc(C)nc3ccc(Cl)cc23)cc1`, the growth in the assay with T-47D breast was 21.5%; in the assay with BT-549 breast it was 96.6%; with MDA-MB-435 melanoma, -85.2% (active); in the assay on SW-620 colon, -58.3% (active); in the assay with MCF7 breast it was -70.8% (active); in the assay with HCT-116 colon, -68% (active). For the same compound, the growth in the assay with HCC-2998 colon was -71.1% (active); in the assay with KM12 colon, -76.6% (active).
`CN1CCN(CCCOc2ccc3ncnc(Nc4ccc(Oc5cccc(C(F)(F)F)c5)c(Cl)c4)c3c2)CC1`: the growth was 19.2% in the assay on T-47D breast; 69.9% in the assay on BT-549 breast; -82% (active) in the assay with MDA-MB-435 melanoma; -71.6% (active) in the assay on SW-620 colon; -28.7% (active) in the assay with MCF7 breast; -62% (active) in the assay with HCT-116 colon. The values for the growth with HCC-2998 colon and in the assay on KM12 colon were -66.2% (active) and -3.45% (active), respectively.
As for `NC(=O)c1cccc(-c2cc(C(N)=O)ccc2Cl)c1`, the growth in the assay on T-47D breast is 33.9%; in the assay with BT-549 breast, 57.9%; with MDA-MB-435 melanoma it was -27.6% (active); with SW-620 colon, 21.1%; in the assay on MCF7 breast it was 23.5%; in the assay on HCT-116 colon, 25.4%. Moreover, the growth with HCC-2998 colon is 57.7%; in the assay on KM12 colon it was 30.8%.
For `C#Cc1cccc(NC(=O)Nc2ccc(NC(=O)CCl)cc2)c1`, the growth in the assay with T-47D breast was -40.2% [8.25 µM] (active); in the assay on BT-549 breast, -64.2% [8.25 µM] (active); in the assay with MDA-MB-435 melanoma, 21.7% [8.25 µM]; with SW-620 colon, -61.7% [8.25 µM] (active); with MCF7 breast, 14.1% [8.25 µM]; in the assay on HCT-116 colon it was -0.386% [8.25 µM] (active). Besides, the values for the growth in the assay with HCC-2998 colon and with KM12 colon were 82.6% [8.25 µM] and -27.2% [8.25 µM] (active), respectively.
For the compound `CCOC(=O)c1ccc(Nc2ccnc(SCC(=O)c3ccc(C#N)cc3)n2)cc1`, the growth in the assay on T-47D breast is 9.84% (active); in the assay on BT-549 breast it was 50.1%; in the assay with MDA-MB-435 melanoma it was 68.4%; in the assay on SW-620 colon, 89.8%; in the assay on MCF7 breast, 67%; in the assay on HCT-116 colon, 71.8%. Besides, the growth with HCC-2998 colon was 103%; with KM12 colon, 54.5%.
Regarding `COc1cc(/C=N/NC(=O)c2ccccc2Nc2cccc(C(F)(F)F)c2)ccc1O`, the growth with T-47D breast was 55.6%; in the assay on BT-549 breast, 102%; in the assay with MDA-MB-435 melanoma, 81.4%; with SW-620 colon, 101%; in the assay on MCF7 breast it was 83.9%; in the assay with HCT-116 colon it was 67.2%. Moreover, the growth was 91.4% with HCC-2998 colon and 79.5% in the assay with KM12 colon.
With `CC(=O)OCC(=O)C1(O)C(C)CC2C3C=C(C)C4=Cc5c(cnn5-c5ccccc5)CC4(C)C3C(O)CC21C` (stereo not given), the growth with T-47D breast was 40.4%; in the assay with BT-549 breast it was 21.5%; in the assay with MDA-MB-435 melanoma it was 33.7%; in the assay with SW-620 colon it was -30% (active); in the assay with MCF7 breast, 12.8%; in the assay on HCT-116 colon, 3.77% (active). The growth in the assay with HCC-2998 colon is 13.5%; in the assay on KM12 colon it was -28.7% (active).
